# Laboratory results from the supplement of paper PMC10338343.
# ± gives the standard deviation.
# Legend:
# [1] = test system: MILI (PIWIL2) piRISC loaded with L1MC piRNA (26 nt); test: pre-steady-state target cleavage rate (min^-1); guide: L1MC piRNA 5'p-UAACUAAAUACUAUGCAAGCUGUAGG; higher = faster piRNA-guided slicing of the target
# How it was run: (§1)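 A transcribed, DNA-blocked target RNA library (0.1 nM) and 1 nM active affinity-purified piRISC bearing one synthetic guide were incubated in HEPES–potassium acetate buffer at 33 °C for 0–8 or 0–960 min, either with or without 500 nM GTSF1 partner protein. Uncleaved targets were sequenced, normalised to depth and to weakly complementary targets, and pooled over three trials, with k3 capped at 0.0001 min^-1. The pre-steady-state cleavage rate was derived with a burst-and-steady-state fit.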
# [2] = test system: EfPiwi piRISC loaded with L1MC piRNA (26 nt); test: pre-steady-state target cleavage rate (min^-1); auxiliary factor: 500 nM Ephydatia muelleri Gtsf1; guide: L1MC piRNA 5'p-UAACUAAAUACUAUGCAAGCUGUAGG; MIWI and MILI are mouse PIWI proteins and EfPiwi is from a freshwater sponge; tags in brackets are library labels; higher = faster piRNA-guided slicing of the target
# How it was run: as §1
# [3] = auxiliary factor: 500 nM mouse GTSF1
# [4] = auxiliary factor: none (no GTSF1)
Sequence,"pre-steady-state target cleavage rate [1, 3]","pre-steady-state target cleavage rate [1, 4]",pre-steady-state target cleavage rate [2]
UCCUGGAUCAGCAUGCAUAGUAUUAAGUUA,0.24 ± 0.012,0.00634 ± 0.0023,0.00392 ± 0.002
UCCUGGAUCAGCUUGCAUAGUAUUUAGGUUA,0.271 ± 0.027,0.00531 ± 0.0025,0.00516 ± 0.0024
UCCUGGAUGAGCUUGCAUAGUAAUUAGUUA,0.184 ± 0.018,0.00598 ± 0.0024,0.0154 ± 0.0044
UCCUGGAUGAGGUUGCAUAGUAUUUAGUUA,0.129 ± 0.015,0.0136 ± 0.0032,0.00786 ± 0.0024
UCCUGGUACAGCUUGCAUAGUUAUUAGUUA,0.0387 ± 0.015,0.00509 ± 0.0027,0.00325 ± 0.0025
UCCUCCUACUGCUUGCAUUGUAUUUAGUUA,0.212 ± 0.013,0.00808 ± 0.0019,0.0605 ± 0.016
UCCUGGAACUGCUUGCAUAGUAUAUAGUUA,0.128 ± 0.021,0.00491 ± 0.0025,0.0584 ± 0.021
UCCUGGUCAGCUUGCAUAGUAUUUAGUUA,0.269 ± 0.016,0.012 ± 0.0027,0.14 ± 0.027
UCCUGCUACAGCUUGCAUAGUAUUUAGUCUA,0.116 ± 0.02,0.00343 ± 0.0029,0.00636 ± 0.0024
UCCUGGAACAGCUUGGAUAGUAUUUUGUUA,0.203 ± 0.034,0.00404 ± 0.0026,0.00249 ± 0.0021
UCCUCCGACAGCUUGCAUAGUAUUUAGUUA,0.25 ± 0.017,0.00881 ± 0.0021,0.101 ± 0.026
UCCUUCUACAGCUUGCAUAGUAUUUAGUUA,0.3 ± 0.015,0.0105 ± 0.0029,0.119 ± 0.035
UCCUGCUAGAGCUAGCAUAGUAUUUAGUUA,0.237 ± 0.031,0.00417 ± 0.0027,0.00618 ± 0.0016
UCCUGGAACAGCUUGCAUAGUAUUAGUUA,0.199 ± 0.016,0.0037 ± 0.0023,0.00229 ± 0.0021
UCCUCCUACAGCUUGCUUAGUAUUUAGUUA,0.275 ± 0.015,0.00811 ± 0.0021,0.0424 ± 0.012
UCCUGGAUCUGCUUGCUUAGUAUUUAGUUA,0.238 ± 0.017,0.00748 ± 0.0024,0.0931 ± 0.028
UCCUCCUUCAGCUUGCAUAGUAUUAAGUUA,0.155 ± 0.022,0.00246 ± 0.0023,0.00716 ± 0.0031
UCCUGGAUCAUCUUGCAUAGUAUUUAGUUA,0.241 ± 0.014,0.00614 ± 0.002,0.101 ± 0.023
UCCUGGAACAGCUUGCAUAGUAUUUAGUAUA,0.273 ± 0.027,0.00406 ± 0.0038,0.00935 ± 0.005
UCCUCCGUACAGCUUGCAUAGUAUUUAGUUA,0.272 ± 0.014,0.0094 ± 0.0023,0.0578 ± 0.018
UCCUCCUACAGCUUGCAUAGUAUUUAGUA,0.177 ± 0.021,0.00474 ± 0.0025,0.00701 ± 0.0026
UCCUGCUACAGCUUGCAUUGUAUUUAGUAA,0.176 ± 0.018,0.00356 ± 0.002,0.00316 ± 0.0014
UCCUGGAUGAAGCUUGCAUAGUAUUUAGUUA,0.224 ± 0.02,0.0106 ± 0.0031,0.0366 ± 0.0082
UCCUGCUACAGCUUGGAUAGUAUUUUGUUA,0.109 ± 0.019,0.00311 ± 0.003,0.00556 ± 0.002
UCCUCCUACAGCUUGCAUAGUAUUUUGUUA,0.177 ± 0.023,0.0036 ± 0.0022,0.00791 ± 0.0033
